High-throughput results (PubChem BioAssay)
The list is not random: actives were taken first. Their share in the collection is about 2.2%.
HTR5A ag ctr: counter-screen for OPRM1-OPRD1 agonists: human HTR5A agonism; 340,000 tested, 0.61% active; P47898; activation, % at 9.3 µM; HTR5A agonist assay, luminescence, cell-based; in the data active means activation mostly above about 9.5%, no sharp cut-off; inactive means mostly below about 7.6%;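 further: 0% = cells with vehicle only and 100% = reference agonist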
OPRM1-OPRD1 inv: inverse agonist of human OPRM1-OPRD1 heterodimerization; 340,000 tested, 0.21% active; P35372+P41143; cell-based MOR-DOR heterodimer luminescence, inverse agonism; inhibition, % at 9.3 µM; AID 504357; in the data active means inhibition above about 22%, passing the limit was not always enough;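 further: 0% = cells with DMSO and 100% = wells without cells with DMSO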
HTR5A inv ctr: inverse agonist of human HTR5A in OPRM1-OPRD1 counter-screen; HTR5A cell line, luminescence, inverse agonism; inhibition, % at 9.3 µM; 340,000 tested, 0.083% active; in the data active means inhibition mostly above about 23%, no sharp cut-off; inactive means mostly below about 18%;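 further: 0% = cells with DMSO and 100% = no-cell wells with DMSO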
sPLA2-III inh: Inhibits HGIII-sPLA2 liposome hydrolysis, primary screen; Q9NZ20; inhibition, % at 12.2 µM; 370,000 tested, 0.56% active; QFRET BODIPY PC-A2 liposome hydrolysis, fluorescence; AID 743126;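 active means inhibition above mean plus 3 SD of compounds lying within the high and low control bounds, cut at about 19% in these data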;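 further: 0% = median of test compound wells and 100% = no enzyme DMSO wells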
HTR2A ag: activates the mouse 5-HT2A serotonin receptor. P35363. CHO-K1 mHTR2A beta-arrestin complementation, luminescence; percent of 30 µM serotonin response. activation, % at 7.6 µM. 360,000 tested, 0.66% active. AID 624169;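 active means activation above a run cutoff, the mean activation of all tested compounds plus 3 SD, cut at about 14% in these data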;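 further: 0% = plate median of compound wells and 100% = 30 µM serotonin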
Target sequence (P35363 whole entry, looked up): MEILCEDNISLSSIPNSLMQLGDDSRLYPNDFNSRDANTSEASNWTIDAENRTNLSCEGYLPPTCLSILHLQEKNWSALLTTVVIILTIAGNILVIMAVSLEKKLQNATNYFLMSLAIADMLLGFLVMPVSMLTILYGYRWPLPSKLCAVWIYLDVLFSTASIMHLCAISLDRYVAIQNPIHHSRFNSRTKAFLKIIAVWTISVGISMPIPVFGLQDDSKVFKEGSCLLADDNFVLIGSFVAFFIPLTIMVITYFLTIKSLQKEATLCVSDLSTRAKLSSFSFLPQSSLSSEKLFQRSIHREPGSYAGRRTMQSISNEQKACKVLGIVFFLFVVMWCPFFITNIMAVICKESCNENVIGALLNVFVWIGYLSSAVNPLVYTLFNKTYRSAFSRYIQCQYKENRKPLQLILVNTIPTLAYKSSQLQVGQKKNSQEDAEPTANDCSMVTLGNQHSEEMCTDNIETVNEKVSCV
MOR-DOR ag: OPRM1-OPRD1 heterodimerization agonism. P35372+P41143. cells, luminescence. activation, % at 9.3 µM. AID 504326. 340,000 tested, 0.3% active; in the data active means activation above about 18%;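 further: 0% = vehicle-treated cells and 100% = reference agonist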
MOR-DOR inv conf: confirmation of human OPRM1-OPRD1 heterodimerization inverse agonists | shares compounds with OPRM1-OPRD1 inv | cells expressing OPRM1/OPRD1 heterodimer, luminescence | inhibition, % at 9.3 µM | 580 tested, 20% active | AID 504900; in the data active means inhibition above about 32%;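 further: 0% = cells with DMSO and 100% = wells lacking cells with DMSO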
HTR5A inv count: HTR5A inverse agonism, opioid heterodimer counter-screen; shares compounds with OPRM1-OPRD1 inv; HTR5A-expressing cells, luminescence; inhibition, % at 9.3 µM; 580 tested, under 10 active; AID 504914; call rule not given here;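 further: 0% = cells with DMSO and 100% = no-cell wells with DMSO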
* marks the source's active call; other numbers are inactive results; i = inactive; / = no result given.

SMILES	HTR5A ag ctr	OPRM1-OPRD1 inv	HTR5A inv ctr	sPLA2-III inh	HTR2A ag	MOR-DOR ag	MOR-DOR inv conf	HTR5A inv count
COc1ccc(OC)c(S(=O)(=O)N(CCc2ccc(OC)c(OC)c2)Cc2cccs2)c1	/	/	/	-4	/	/	/	/
COc1ccc(C(=O)CNc2ccc(C)cc2C)cc1	3	32*	-9	16	-1	-7	70*	2
O=C1c2ccccc2-c2nc3ccccc3nc21	-6	79*	10	6	1	-16	-437	-10
CCCc1nc2ccc(NC(=O)c3cccs3)cc2c(=O)n1Cc1ccc(Cl)cc1	4	5	-9	-1	-2	-1	/	/
Cc1ccc(C(=O)COC(=O)CCC(=O)Nc2cc(Cl)ccc2Cl)cc1[N+](=O)[O-]	-13	52*	33	10	2	-12	36*	10
Cc1ccc(S(=O)(=O)Nc2ccc3c(c2)C(=O)N([C@H](C)CO)C[C@H](C)[C@@H](CN(C)Cc2ccccc2)O3)cc1	1	-8	14	-33	6	1	/	/
O=C(Nc1ccc(F)cc1)Nc1nc2ncccn2c1-c1ccc(F)cc1	/	/	/	4	/	/	/	/
Cc1nc(NCc2ccc(S(N)(=O)=O)cc2)c2c(C)c(C)sc2n1	-1	0	-23	9	-5	0	/	/
CCOC(=O)[C@]12CCCC3=C1N(CCC3)C(=O)[C@@H](CC(=O)NCc1ccc(C)o1)C2	/	/	/	-6	/	/	/	/
Cc1ccc2oc(/N=C(\N)NC(=O)C(C)(C)C)nc2c1	-9	45*	14	1	1	-9	19	-11
Cn1c(N)c(C(=O)COC(=O)CCC2CCCCC2)c(=O)n(C)c1=O	-2	-10	6	-8	4	2	/	/
CN(C)c1nc(=NCc2ccco2)ss1	-6	66*	22	/	-16	-13	-72	-49
Cc1cc(C)n2nc(SC(C)C(=O)N3CCCC3)nc2n1 (stereo unspecified)	6	18	11	-3	-1	-4	/	/
Cc1c(C(=O)NC(=S)Nc2cccnc2)cccc1[N+](=O)[O-]	0	35*	31	-7	3	-7	-201	-39
Cc1ccc(OCCN(C)C(=O)CC2C(=O)NCCN2CC(C)(C)C)cc1 (stereo unspecified)	1	10	-2	-8	-4	-2	/	/
O=C(NCCC1=CCCCC1)C1CCN(S(=O)(=O)c2ccccc2[N+](=O)[O-])CC1	/	/	/	-4	/	/	/	/
O=C1CNC(=S)N1C(CO)c1ccccc1 (stereo unspecified)	-1	8	2	-20	6	-1	/	/
CCn1cc(S(=O)(=O)Nc2cccnc2)cn1	-10	37*	7	8	7	-7	41*	-12
CC1CCN(Cc2c(C(=O)N/N=C/c3cc(Cl)ccc3O)nnn2-c2nonc2N)CC1	0	-26	0	2	-2	5	/	/
CN1C(C(=O)NCc2cccc(Br)c2)CC2Cn3c(nc4cc(Cl)c(Cl)cc43)C21 (stereo unspecified)	4	-4	-5	-1	3	1	/	/
O=[N+]([O-])c1cc(Cc2ccccc2)cc(C=Nc2ccc(N3CCOCC3)cc2)c1O	-1	-8	13	/	2	2	/	/
CCOC(=O)C1=C(C(=O)OCC)C2N(Cc3ccc(C#N)cc3)c3ccccc3[C@@]23C[C@@H](C(=O)OC)N(S(=O)(=O)c2c(C)noc2C)C3=N1 (stereo partly specified)	/	/	/	5	/	/	/	/
O=C(CN=C1NS(=O)(=O)c2ccccc21)OCC(=O)c1cc(F)ccc1F	-3	30*	11	2	-3	-6	7	46*
CSC(=Nc1ccccc1)C(C#N)c1nc2ccccc2[nH]1 (stereo unspecified)	-3	-20	4	6	7	4	/	/
Cc1cc(C)n2nc(SC(C)C(=O)N3CCOCC3)nc2n1 (stereo unspecified)	1	37*	7	9	4	-6	-16	3
SMILES	HTR5A ag ctr	OPRM1-OPRD1 inv	HTR5A inv ctr	sPLA2-III inh	HTR2A ag	MOR-DOR ag	MOR-DOR inv conf	HTR5A inv count
CCOC(=O)c1c(S(=O)(=O)NCCc2ccccc2)c(C)n(C)c1C	0	16	-1	1	9	-3	/	/
Cc1ccc2c(c1Br)/C(=N/N1C(=O)c3ccccc3C1=O)C(=O)N2	-3	65*	-1	-14	-1	-11	-34	-21
CCOC(CN=c1nc(N(C)C)ss1)OCC	-5	39	20	10	-23	-9	/	/
CC(=O)CCC(=O)OCC(=O)c1ccc(C(F)(F)F)cc1	5	45*	4	-4	-4	-9	-1	13
S=C(NCCCN1CCOCC1)Nc1cccc(Cl)c1	-5	3	13	3	-3	-1	/	/
COC(=O)C1=C(C)N(C)C(=NCc2ccc3c(c2)OCO3)NC1c1ccc(Cl)cc1 (stereo unspecified)	/	/	/	2	/	/	/	/
S=C1NCCc2ccccc2C1c1ccccc1Cl (stereo unspecified)	-2	44*	-27	1	-4	-9	5	10
Cc1nn(-c2ccccc2)c2sc(C(=O)N3CCN(C(c4ccccc4)c4ccc(Cl)cc4)CC3)cc12 (stereo unspecified)	/	/	/	1	/	/	/	/
CC(=O)Nc1ccc(NC(=O)CCC(=O)OCC(=O)c2cccc([N+](=O)[O-])c2)cc1	-12	71*	30	2	-1	-11	-12	-18
Cc1cc(NC(=O)CSc2nc3c([nH]c4ccccc43)c(=O)n2-c2ccccc2F)no1	-3	34*	15	-4	-8	-6	12	15
O=C(CC1(O)C(=O)Nc2ccccc21)c1cccnc1 (stereo unspecified)	0	52*	5	0	1	-9	-41	-3
O=C(COC(=O)c1cc2ccccc2oc1=O)c1cccc([N+](=O)[O-])c1	-2	47*	13	-13	2	-9	46*	19
COc1ccc(S(=O)(=O)N2CCCC2C(=O)Nc2ccc(C)cc2)cc1 (stereo unspecified)	-1	16	-1	-1	-6	-3	/	/
COC(=O)[C@]12C[C@H](CC(=O)N3CCN(C(=O)C4CC4)CC3)C(=O)N(CCc3ccc(OC)c(OC)c3)C1=C[C@H](C(C)(C)C)O[C@@H]2C	/	/	/	-1	/	/	/	/
CC(c1c[nH]c2ccccc12)c1cn(C)c2ccccc12 (stereo unspecified)	/	/	/	-31	/	/	/	/
Cc1cnn(CCC(=O)NNC(=S)Nc2ccc(F)cc2)c1	-3	31*	8	12	-5	-6	40*	1
Cc1ccc(NC(=S)NNc2ncc(C(F)(F)F)cc2Cl)cc1	-13	55*	32	19	-12	-10	-8	-18
ON(CCc1ccncc1)Cc1ccccc1	-1	44*	4	4	-1	-8	4	-22
